RORgamma inh – inhibitors of mouse ROR gamma transcriptional activity; P51450; AID 2551; actives 5.4% (n = 310,000); Potency, µM (highest dose often 53.6 µM), hits mostly inhibitors; Drosophila S2 Gal4-RORgamma UAS-luciferase reporter, 20 h; also: nearly all actives have a fitted effect of over 60% in size
Target sequence (P51450 whole entry, looked up, the tested form may be a part): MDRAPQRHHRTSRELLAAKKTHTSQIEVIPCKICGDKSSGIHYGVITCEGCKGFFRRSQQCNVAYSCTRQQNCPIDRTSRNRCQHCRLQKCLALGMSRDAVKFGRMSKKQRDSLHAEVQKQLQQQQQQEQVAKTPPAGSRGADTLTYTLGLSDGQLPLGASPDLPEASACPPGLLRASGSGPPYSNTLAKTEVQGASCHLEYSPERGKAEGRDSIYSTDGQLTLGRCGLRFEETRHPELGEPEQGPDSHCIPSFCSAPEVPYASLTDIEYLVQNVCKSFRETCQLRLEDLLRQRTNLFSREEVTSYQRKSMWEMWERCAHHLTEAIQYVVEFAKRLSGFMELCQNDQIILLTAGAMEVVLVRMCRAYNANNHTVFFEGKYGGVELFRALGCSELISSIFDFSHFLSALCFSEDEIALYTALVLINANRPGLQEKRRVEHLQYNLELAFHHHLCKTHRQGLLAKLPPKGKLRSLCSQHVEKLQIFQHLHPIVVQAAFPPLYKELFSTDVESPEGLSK
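ROR gamma transcriptional activity was tracked as Gal4-UAS luciferase output in stably transfected Drosophila Schneider cells, with compound added 1 hr before 700 uM copper sulfate induction and a 20 hr ambient-temperature incubation.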
Luc counter – counter-screen: inhibitors of Kinase-Glo firefly luciferase | Kinase-Glo luciferase, ATP luminescence, 8 min | Potency, µM (series often up to 38.3 µM), actives largely listed as inhibitors | actives 0.28% (n = 200,000); also: nearly all actives have a fitted effect of over 60% in size
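Light output from Kinase-Glo luciferase with luciferin and 10 uM ATP in 50 mM imidazole pH 7.2, KCl, MgCl2, Tween 20, BSA; compound pin-delivered, 8-min ambient incubation, then luminescence read.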
Gal4-VP16 FLuc – counter-screen for ROR gamma inhibitors: Gal4-VP16 reporter | Drosophila S2 Gal4-VP16 UAS-luciferase, luminescence, 20 h | Potency, µM (titrated, usually from 53.6 µM), most hits filed as inhibitors | actives 3.5% (n = 310,000) | AID 2546;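 also: Gal4-VP16 expression switched on by copper sulfate through the metallothionein promoter; nearly all actives have a fitted effect of over 50% in size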
Each line names hits and unclear results; the compound was inactive in the other large screens; ! = not confirmed by another sample. Sampled rows, rich in hits. Any-hit rate of the full collection: about 6.4%. Calls follow the shape of the dose curve; as a rule, active = well fitted curve in the direction sought with a large enough effect; inconclusive = small, poorly fitted or top-dose-only effect, or another doubt; inactive = no such curve, though single readings can be large; an effect the other way counts as inactive or inconclusive.

O=c1nc(-c2ccccc2)n(-c2ccccc2)[nH]1	none
O=C(CNC(=O)c1ccccc1Br)N/N=C\c1cc([N+](=O)[O-])cc(Br)c1O	RORgamma inh 11µM, Gal4-VP16 FLuc 7.9µM (no result: Luc counter)
NC(=S)NNc1cccc(Cl)c1	RORgamma inh 5.6µM, Gal4-VP16 FLuc 16µM
Cc1cc(=O)oc2c(C)c(OCC(=O)N3CCN(c4cccc(Cl)c4)CC3)ccc12	none (no result: Luc counter)
O=C(CNC(=O)c1ccccc1Br)N/N=C/c1cccnc1	none (no result: Luc counter)
O=C1CSC(=S)N1/N=C/c1c(F)cccc1F	none (no result: Luc counter)
COc1ccc(S(=O)(=O)N2CCN(C(=O)NCc3ccc(OC)c(OC)c3)CC2)cc1	none (no result: Luc counter)
S=C(NCc1ccco1)Nc1ccc(Br)cn1	RORgamma inh 3.2µM, Gal4-VP16 FLuc 3.5µM (no result: Luc counter)
NNc1nc2c(-c3cccc(C(F)(F)F)c3)nnn2c2ccccc12	RORgamma inh inconclusive (no result: Luc counter)
COCc1ccc(C(=O)N2CCCC(C(=O)c3ccc(Cl)cc3C)C2)o1 (centres undefined)	none (no result: Luc counter)
C=C(C)C(O)C(CC/C=C(\C)C(=O)OCC)OC (centres undefined)	none (no result: Luc counter)
Cc1ccc(Cn2cccc2C2=NC(C)CO2)cc1 (centres undefined)	RORgamma inh 18µM
O=C(NC(=S)N1CCc2ccccc21)c1ccccc1	RORgamma inh 0.562µM, Gal4-VP16 FLuc 0.501µM (no result: Luc counter)
Cc1nn(-c2ccccc2)c2c1C1(C(=O)N(C)c3ccccc31)C(C#N)=C(N)O2 (centres undefined)	RORgamma inh 11.2µM, Gal4-VP16 FLuc inconclusive
CC(C)=NNc1nc(-c2ccccc2)cs1	RORgamma inh inconclusive
CSc1sc(C(=O)NC(=O)NCc2ccncc2)c(C)c1-c1ccon1	none (no result: Luc counter)
Cc1cc(C(=O)OC(C(=O)Nc2ccc(C)c(Cl)c2)c2ccccc2)c(C)o1 (centres undefined)	none
Fc1ccc(Oc2nc(-c3ccccc3)nnc2C(F)(F)F)cc1	none
O=S(=O)(c1ccc(NC(=S)NCc2ccncc2)cc1)N1CCCCC1	none (no result: Luc counter)
C[C@]12C=CC(=O)C=C1CCC1C2C(=O)C[C@]2(C)C1CC[C@]2(O)C(=O)CO (some centres undefined)	none
N/C(=N\OCc1ccc([N+](=O)[O-])cc1)c1ccncc1	none
C=C(C)COc1ccc(-c2n[nH]c(C)c2-c2ccc(OC)cc2)c(O)c1	RORgamma inh 2.2µM, Gal4-VP16 FLuc inconclusive
O=C(/C=C/c1ccccc1)NC(=S)Nc1ccc(N2CCOCC2)cc1	RORgamma inh 1µM, Gal4-VP16 FLuc 3.2µM
C/C(=N/NC(=O)c1cccs1)c1ccc(N2CCOCC2)cc1	Gal4-VP16 FLuc inconclusive
O=c1c(/C=N/OCc2ccc(Cl)cc2Cl)c[nH]n1-c1cccc(Cl)n1	RORgamma inh 13µM, Gal4-VP16 FLuc 20µM
CN(Cc1cn(-c2ccccc2)nc1-c1ccc2c(c1)OCO2)Cc1nccn1C	RORgamma inh 11.2µM, Gal4-VP16 FLuc 11.2µM
COc1cccc(OCC(=O)NNC(=S)Nc2ccc(Cl)cc2Cl)c1	RORgamma inh 15.8µM
CCC(=O)Nc1nonc1-c1nc2ccccc2n1CCC(C)C	none
COc1cc(Cl)c(C)cc1NC(=O)CSc1nnc(CCC(=O)O)c(=O)[nH]1	none
C[C@H](NC(=O)c1nc[nH]c1C(=O)N1CCN(C(=O)OC(C)(C)C)CC1)C(=O)OCc1ccccc1	RORgamma inh inconclusive (no result: Luc counter)
Cc1ccc(-c2nn(-c3ccccc3)c3[nH]c(=O)c(CNCc4ccccc4)cc23)cc1	RORgamma inh inconclusive
O=C(Nc1c(-c2ccccc2)nc2ccccn12)c1ccco1	none
COc1cc(/C=N/N2C(=O)CSC2=S)cc(Br)c1O	none
O=C1N/C(=N\N=C\c2cccs2)SC1Cc1cccc(Cl)c1Cl (centres undefined)	RORgamma inh 0.316µM, Gal4-VP16 FLuc 0.224µM
COc1ccc(OC)c(/C=N/Nc2nncn2/N=C/c2cc(OC)ccc2OC)c1	RORgamma inh inconclusive, Gal4-VP16 FLuc inconclusive
c1ccc(C[C@H]2CN=C(Nc3ccccc3)N2CCCC2CCCC2)cc1	none (no result: Luc counter)
CCSc1nnc(NC(=O)c2nc(S(=O)(=O)Cc3ccc(F)cc3)ncc2Cl)s1	RORgamma inh inconclusive, Gal4-VP16 FLuc 11µM (no result: Luc counter)
O=C(Nc1nnc(-c2ccccc2)o1)c1cc(Cl)sc1Cl	RORgamma inh 2.2µM, Gal4-VP16 FLuc 1.3µM
Cc1c(Cl)cccc1N1C(=O)CC(N(O)c2ccccc2)C1=O (centres undefined)	none
O=C(COc1ccc2c(c1)OCO2)Nc1nccs1	RORgamma inh 10µM, Gal4-VP16 FLuc inconclusive (no result: Luc counter)
O=C(c1ccc(Br)o1)N1CCN(CCc2ccncc2)CC1	none (no result: Luc counter)
COC(=O)c1ccc(NC(=S)NC(=O)c2c(-c3ccccc3)noc2C)cc1	RORgamma inh 7.08µM, Gal4-VP16 FLuc inconclusive (no result: Luc counter)
Oc1ccc(/C=C\c2cc(O)cc(O)c2)cc1	RORgamma inh 3.5µM!, Gal4-VP16 FLuc 13µM
Cc1cc(C(=O)N/N=C/c2cc(Br)ccc2OC(=O)c2ccc(Br)cc2)n[nH]1	RORgamma inh 8.9µM, Gal4-VP16 FLuc 7.1µM
O=[N+]([O-])c1c(C(Cl)Cl)nn(-c2ccccc2)c1N1CCCC1	RORgamma inh 7.08µM, Gal4-VP16 FLuc inconclusive
Cc1ccccc1NNC(N)=S	RORgamma inh inconclusive, Gal4-VP16 FLuc inconclusive
O=C(N=Nc1c(O)[nH]c2ccc(Cl)cc12)c1cc(-c2cccs2)nc2ccccc12	Gal4-VP16 FLuc inconclusive
Cc1nn2c(N3CCCC3)c3c(nc2c1-c1ccccc1)CCC3	none (no result: Luc counter)
S=c1[nH]nc(-c2cccs2)n1Cc1ccccc1	RORgamma inh 2.8µM, Gal4-VP16 FLuc inconclusive
Cc1cc2nc(-c3cccnc3SCC(=O)NC(C)C)[nH]c2cc1C	Luc counter inconclusive
Cc1cccc(NC(=O)CSc2nc3ccccc3nc2N2CCCC2)c1C	RORgamma inh inconclusive (no result: Luc counter)
CCOc1cccc(CNc2ccc(O)cc2)c1OCc1ccccc1Cl	none
COc1ccccc1/C=C/C(=O)Nc1cccc(C(C)=O)c1	Gal4-VP16 FLuc inconclusive
CCOC(=O)c1[nH]c(C)c(CN(C(C)=O)c2ccc(OCC)cc2)c1C	none
COc1ccc(-c2nc(-c3ccccc3)c(NC(C)C)o2)cc1	none
CCc1c(C(=O)NC(C)C2CCCO2)csc1C (centres undefined)	none (no result: Luc counter)
CC(=O)c1cccc(OCC(=O)c2cc(C)n(-c3cc(C)on3)c2C)c1	RORgamma inh inconclusive, Gal4-VP16 FLuc inconclusive
COc1ccc(C(=O)NC(=S)NCc2cccnc2)cc1OC	none
COc1cccc([C@@H]2Oc3ccc(Br)cc3C[C@H]2OC(=O)NS(=O)(=O)c2ccc(F)cc2)c1	none
C#CC(=O)N(c1ccc(OC)c(OC)c1)C(C(=O)NC1CCCC1)c1cccs1 (centres undefined)	RORgamma inh 2.5µM, Gal4-VP16 FLuc 8.9µM
C=CCn1c(P(=O)(O)c2ccccc2)nc2ccccc21	none
O=C(CCN1CCCCCC1)c1ccccc1	none
O=C1c2ccccc2C(=O)N1CCCCN(C(=O)c1cc2ccccc2oc1=O)c1ccc(F)cc1F	RORgamma inh inconclusive
C/C(Cn1nc([N+](=O)[O-])cc1C)=N\NC(=O)c1ccc(O)cc1O	RORgamma inh 1.6µM, Gal4-VP16 FLuc 14µM
CN(C)c1ccc(N=Nc2ccc(C(=O)O)cc2)cc1	RORgamma inh 0.5µM, Gal4-VP16 FLuc 1.4µM (no result: Luc counter)
c1ccc2[nH]c(CCCc3nc4ccccc4[nH]3)nc2c1	none (no result: Luc counter)
COc1cccc(/C=N/Nc2ccc([N+](=O)[O-])cn2)c1O	RORgamma inh 4.5µM, Gal4-VP16 FLuc 7.1µM (no result: Luc counter)
COC(=O)C(C)Nc1cccc(Br)c1 (centres undefined)	none (no result: Luc counter)
O=C(CSc1nnc(-c2ccc(Br)o2)n1Cc1ccccc1)c1ccccc1F	none (no result: Gal4-VP16 FLuc)
S=C(NCc1ccccc1)NC1CCSc2ccccc21 (centres undefined)	none (no result: Luc counter)
